Measurements taken from the supplement of paper PMC11001985.
Unmarked numbers belong to inactive results.

compound: C#CCNC(=O)CCSSCCC(=O)NCCc1ccc(C=O)c(C=O)c1; test: lysine labeling ratio R10:1 (500 µM / 50 µM probe), SILAC-ABPP in living cells; higher = lower intrinsic lysine reactivity toward the probe, active = 2 or less; conditions: HeLa; probe concentrations 500 vs 50 µM
Summary of the method: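 Forward and reverse SILAC label swaps were used with living light and heavy HeLa cells in PBS at room temperature, which were given an alkyne-tagged, disulfide-linked lysine probe at 50 µM or 500 µM. R is the per-lysine filtered median high-probe/low-probe MS1 peptide ratio, with the median then taken across both swap directions. Values are limited to 20.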

UniProt P26038, sequence (P26038 whole entry): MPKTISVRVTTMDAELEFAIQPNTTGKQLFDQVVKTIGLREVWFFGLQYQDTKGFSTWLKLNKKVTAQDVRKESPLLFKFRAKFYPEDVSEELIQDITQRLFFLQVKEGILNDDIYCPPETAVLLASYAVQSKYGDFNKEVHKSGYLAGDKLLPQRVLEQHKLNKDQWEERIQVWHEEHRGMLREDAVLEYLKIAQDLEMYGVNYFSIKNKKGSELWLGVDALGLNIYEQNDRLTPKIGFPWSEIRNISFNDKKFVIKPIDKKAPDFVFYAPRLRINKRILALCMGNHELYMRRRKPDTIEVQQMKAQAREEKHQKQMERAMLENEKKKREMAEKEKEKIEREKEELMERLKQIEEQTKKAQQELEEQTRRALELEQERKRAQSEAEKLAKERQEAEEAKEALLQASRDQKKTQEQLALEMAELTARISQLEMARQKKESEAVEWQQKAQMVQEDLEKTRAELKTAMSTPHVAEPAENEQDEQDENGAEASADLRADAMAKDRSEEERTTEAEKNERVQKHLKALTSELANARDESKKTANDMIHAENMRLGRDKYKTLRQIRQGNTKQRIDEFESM
UniProt Q14517, sequence (Q14517 whole entry): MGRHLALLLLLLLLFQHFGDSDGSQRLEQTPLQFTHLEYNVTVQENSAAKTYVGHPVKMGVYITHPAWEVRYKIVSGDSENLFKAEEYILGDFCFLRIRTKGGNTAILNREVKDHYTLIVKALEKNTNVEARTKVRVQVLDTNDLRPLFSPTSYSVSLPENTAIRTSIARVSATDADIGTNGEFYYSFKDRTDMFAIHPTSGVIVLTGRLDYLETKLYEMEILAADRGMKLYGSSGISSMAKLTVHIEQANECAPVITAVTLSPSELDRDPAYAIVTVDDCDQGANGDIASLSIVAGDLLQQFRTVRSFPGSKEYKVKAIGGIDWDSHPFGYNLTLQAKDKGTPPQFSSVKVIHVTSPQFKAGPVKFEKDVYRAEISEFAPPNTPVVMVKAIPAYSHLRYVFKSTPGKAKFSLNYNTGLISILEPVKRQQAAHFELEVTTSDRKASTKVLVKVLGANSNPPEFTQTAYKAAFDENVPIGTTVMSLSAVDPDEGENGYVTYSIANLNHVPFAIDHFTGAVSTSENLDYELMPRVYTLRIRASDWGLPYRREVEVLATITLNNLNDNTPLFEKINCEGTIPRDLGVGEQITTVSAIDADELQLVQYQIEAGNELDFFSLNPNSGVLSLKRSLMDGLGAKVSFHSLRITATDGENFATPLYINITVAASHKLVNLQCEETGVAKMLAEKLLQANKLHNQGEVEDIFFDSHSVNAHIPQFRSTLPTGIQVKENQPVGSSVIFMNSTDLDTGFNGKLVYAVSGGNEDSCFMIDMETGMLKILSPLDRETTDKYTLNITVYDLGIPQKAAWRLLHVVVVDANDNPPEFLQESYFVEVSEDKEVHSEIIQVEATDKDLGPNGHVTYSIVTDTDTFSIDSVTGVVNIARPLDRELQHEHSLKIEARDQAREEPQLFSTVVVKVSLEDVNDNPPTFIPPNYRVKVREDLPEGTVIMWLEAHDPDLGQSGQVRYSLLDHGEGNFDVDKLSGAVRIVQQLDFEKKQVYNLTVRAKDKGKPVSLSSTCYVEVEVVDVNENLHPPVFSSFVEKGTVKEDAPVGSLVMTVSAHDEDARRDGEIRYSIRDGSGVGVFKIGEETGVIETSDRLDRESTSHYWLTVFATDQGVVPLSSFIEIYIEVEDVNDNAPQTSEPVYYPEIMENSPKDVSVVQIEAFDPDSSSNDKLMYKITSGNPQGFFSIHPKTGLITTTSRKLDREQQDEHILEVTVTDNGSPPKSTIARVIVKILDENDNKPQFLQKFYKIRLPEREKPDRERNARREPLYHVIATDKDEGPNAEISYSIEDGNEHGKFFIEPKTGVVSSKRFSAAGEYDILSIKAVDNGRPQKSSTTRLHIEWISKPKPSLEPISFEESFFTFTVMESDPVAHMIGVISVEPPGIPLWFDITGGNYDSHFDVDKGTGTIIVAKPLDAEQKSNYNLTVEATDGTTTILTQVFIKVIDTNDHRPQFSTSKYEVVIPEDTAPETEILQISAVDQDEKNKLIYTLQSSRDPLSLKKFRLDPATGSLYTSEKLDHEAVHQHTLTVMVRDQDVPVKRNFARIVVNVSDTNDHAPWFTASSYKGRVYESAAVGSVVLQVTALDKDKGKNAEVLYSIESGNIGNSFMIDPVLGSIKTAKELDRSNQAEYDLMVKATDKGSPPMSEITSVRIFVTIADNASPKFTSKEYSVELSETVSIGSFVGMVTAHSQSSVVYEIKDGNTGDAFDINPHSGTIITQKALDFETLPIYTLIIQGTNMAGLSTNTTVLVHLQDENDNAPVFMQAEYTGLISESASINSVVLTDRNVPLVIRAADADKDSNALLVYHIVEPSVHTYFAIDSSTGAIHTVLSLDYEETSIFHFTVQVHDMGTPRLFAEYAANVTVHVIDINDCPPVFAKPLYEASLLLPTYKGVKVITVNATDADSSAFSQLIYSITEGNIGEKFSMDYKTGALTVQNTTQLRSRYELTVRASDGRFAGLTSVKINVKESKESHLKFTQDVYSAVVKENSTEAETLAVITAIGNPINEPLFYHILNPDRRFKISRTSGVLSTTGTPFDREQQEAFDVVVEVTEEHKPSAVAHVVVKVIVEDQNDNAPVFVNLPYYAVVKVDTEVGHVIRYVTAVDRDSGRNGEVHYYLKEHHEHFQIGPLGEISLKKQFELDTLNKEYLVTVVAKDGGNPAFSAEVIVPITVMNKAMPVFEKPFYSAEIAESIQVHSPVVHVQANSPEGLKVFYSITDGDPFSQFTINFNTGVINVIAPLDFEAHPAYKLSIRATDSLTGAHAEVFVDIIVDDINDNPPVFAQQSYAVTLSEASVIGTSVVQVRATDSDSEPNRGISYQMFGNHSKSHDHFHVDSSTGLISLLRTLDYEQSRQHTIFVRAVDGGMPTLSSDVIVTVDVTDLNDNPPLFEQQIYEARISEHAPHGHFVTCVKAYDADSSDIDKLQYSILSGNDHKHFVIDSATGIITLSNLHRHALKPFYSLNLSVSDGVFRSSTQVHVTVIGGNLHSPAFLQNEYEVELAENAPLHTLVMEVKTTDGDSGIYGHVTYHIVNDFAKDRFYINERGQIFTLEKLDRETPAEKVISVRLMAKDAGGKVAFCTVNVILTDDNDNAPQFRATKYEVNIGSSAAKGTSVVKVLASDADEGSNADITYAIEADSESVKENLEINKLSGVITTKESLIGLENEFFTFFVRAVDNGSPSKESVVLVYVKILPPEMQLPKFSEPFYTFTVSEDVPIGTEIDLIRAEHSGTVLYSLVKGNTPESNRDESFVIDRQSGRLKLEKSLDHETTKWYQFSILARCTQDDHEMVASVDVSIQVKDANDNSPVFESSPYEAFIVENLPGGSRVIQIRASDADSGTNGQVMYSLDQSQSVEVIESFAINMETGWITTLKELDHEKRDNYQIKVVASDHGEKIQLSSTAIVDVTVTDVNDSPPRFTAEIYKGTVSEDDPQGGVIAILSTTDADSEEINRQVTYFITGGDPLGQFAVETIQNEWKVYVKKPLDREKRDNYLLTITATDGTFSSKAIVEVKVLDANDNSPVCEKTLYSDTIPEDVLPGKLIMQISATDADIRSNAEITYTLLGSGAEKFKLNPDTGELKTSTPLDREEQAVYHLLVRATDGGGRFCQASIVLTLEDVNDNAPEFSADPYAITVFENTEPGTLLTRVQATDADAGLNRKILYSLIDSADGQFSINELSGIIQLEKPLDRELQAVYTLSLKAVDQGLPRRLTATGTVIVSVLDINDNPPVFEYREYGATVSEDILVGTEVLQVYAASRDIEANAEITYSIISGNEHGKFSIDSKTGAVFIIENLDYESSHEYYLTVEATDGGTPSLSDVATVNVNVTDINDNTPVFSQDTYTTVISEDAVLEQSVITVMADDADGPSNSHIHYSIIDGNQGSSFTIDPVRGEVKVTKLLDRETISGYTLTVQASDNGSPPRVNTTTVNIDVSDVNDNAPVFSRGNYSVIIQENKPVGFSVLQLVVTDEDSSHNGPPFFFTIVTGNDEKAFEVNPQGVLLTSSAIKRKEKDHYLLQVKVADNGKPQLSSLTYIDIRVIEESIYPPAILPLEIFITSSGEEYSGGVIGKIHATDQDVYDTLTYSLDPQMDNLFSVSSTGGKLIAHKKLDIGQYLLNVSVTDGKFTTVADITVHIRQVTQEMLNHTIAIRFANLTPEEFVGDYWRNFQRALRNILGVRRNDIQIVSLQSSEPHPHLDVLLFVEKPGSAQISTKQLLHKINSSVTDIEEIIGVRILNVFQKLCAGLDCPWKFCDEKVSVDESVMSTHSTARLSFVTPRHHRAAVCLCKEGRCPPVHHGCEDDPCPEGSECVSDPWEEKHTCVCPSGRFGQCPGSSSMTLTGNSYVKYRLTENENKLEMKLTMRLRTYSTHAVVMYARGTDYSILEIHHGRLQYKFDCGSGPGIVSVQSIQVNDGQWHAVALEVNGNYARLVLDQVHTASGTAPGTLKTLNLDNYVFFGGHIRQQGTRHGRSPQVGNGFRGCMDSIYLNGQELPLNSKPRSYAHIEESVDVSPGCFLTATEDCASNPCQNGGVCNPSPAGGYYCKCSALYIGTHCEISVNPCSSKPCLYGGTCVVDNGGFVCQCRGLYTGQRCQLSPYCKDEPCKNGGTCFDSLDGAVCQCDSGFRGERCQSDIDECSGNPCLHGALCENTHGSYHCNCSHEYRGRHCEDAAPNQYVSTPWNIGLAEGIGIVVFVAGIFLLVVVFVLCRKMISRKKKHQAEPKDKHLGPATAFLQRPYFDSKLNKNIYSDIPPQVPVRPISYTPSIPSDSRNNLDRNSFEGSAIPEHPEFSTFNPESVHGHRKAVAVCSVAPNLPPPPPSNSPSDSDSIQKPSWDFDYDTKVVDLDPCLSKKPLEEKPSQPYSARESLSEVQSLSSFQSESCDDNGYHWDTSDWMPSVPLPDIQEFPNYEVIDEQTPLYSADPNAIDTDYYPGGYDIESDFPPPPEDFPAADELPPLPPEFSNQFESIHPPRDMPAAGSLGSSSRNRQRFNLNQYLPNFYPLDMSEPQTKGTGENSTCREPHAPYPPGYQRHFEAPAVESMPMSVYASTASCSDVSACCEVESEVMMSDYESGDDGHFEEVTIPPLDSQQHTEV

Target	lysine labeling ratio R10:1
BCAP31 (lysine site: K176) (UniProt P51572)	0.745 (active)
G6PD (lysine site: K432) (UniProt P11413)	1.85 (active)
UniProt P55285 (lysine site: K276)	1.67 (active)
SDC4 (lysine site: K105) (UniProt P31431)	3.81
NRP1 (lysine site: K509) (UniProt O14786)	5.12
MSN (lysine site: K64) (UniProt P26038)	1.22 (active)
ACSL3 (lysine site: K706) (UniProt O95573)	3.43
FKBP4 (lysine site: K354) (UniProt Q02790)	1.51 (active)
RUVBL1 (lysine site: K182) (UniProt Q9Y265)	0.748 (active)
PGRMC1 (lysine site: K102) (UniProt O00264)	5.04
ITGA5 (lysine site: K910) (UniProt P08648)	3.88
UniProt P48060 (lysine site: K200)	3.31
FAT1 (lysine site: K3783) (UniProt Q14517)	1.6 (active)
UniProt Q15365 (lysine site: K314)	1.71 (active)
M6PR (lysine site: K50) (UniProt P20645)	2.84
IGF1R (lysine site: K709) (UniProt P08069)	4.79
CKAP4 (lysine site: K191) (UniProt Q07065)	2.86
